# About 83,000 compounds went through this panel and 20% of them were active in at least one assay; those are over-represented in the sample as a whole.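 The endpoint reported here, percent growth, reads 100 for growth as untreated, 0 for no net growth and -100 for all cells dead.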 Values without a mark were called inactive. Activity calls are given as the source filed them. Rule for the calls: active = growth percent below 10; inactive = the rest.
# System: HL-60(TB) leukemia
# Test: NCI-60 one-dose screen, 48 h (100 = growth as untreated, 0 = no growth, -100 = all killed)
# Conditions: 10 µM unless noted
row,SMILES,growth
1,COc1cc(C2=NN(c3ccccc3)C(c3cccc(Nc4ccnc5cc(C(F)(F)F)ccc45)c3)C2)cc(OC)c1OC (stereo not given),94.8%
2,O=C(Nc1ncc(Cc2ccc(Cl)cc2)s1)C1=NCCCCN1,97%
3,C(CCCSC1=NCCN1)CCSC1=NCCN1,76.2%
4,C=C1C(=O)O[C@H]2[C@H]1CC/C(COC(=O)N[C@@H](Cc1c[nH]c3ccccc13)C(=O)OC)=C\CC[C@@]1(C)O[C@@H]21,-52.6% (active)
5,Cc1cc(C)n(-c2nc(-c3cccs3)c(C#N)c(=O)[nH]2)n1,94.4%
6,O=C(CCCCCCc1nc2ccc(Br)cc2[nH]1)NO,2.12% (active)
7,COc1ccc(C(=O)C(C)Br)cc1OC (stereo not given),96.7%
8,Oc1cccnc1CN1CCCC1,100%
9,C[C@@H](C[C@H](CCOCc1cccnc1)c1ccccc1)c1cc2ccccc2o1,98%
10,Cc1cc2nc(CN)[nH]c2cc1C,96.6%
11,C=CCCCC(=O)CCC(=O)OCC1O[C@@H](O[C@@H]2C(O)[C@@H](OC(C)=O)C(C)O[C@H]2O[C@H](CC=C)CCCCC)C(O)[C@@H](OC(=O)/C(C)=C/C)[C@@H]1OC(=O)/C=C/c1ccccc1 (stereo not given in full),8.45% (active)
12,O=C(c1ccccc1)C(Sc1ccccc1)c1ccccc1 (stereo not given),84.1%
13,c1ccc(Sc2ncccn2)nc1,100%
14,C/C(=N/NC(=O)c1sc(=S)n(C)c1N)c1cc2cc(Cl)ccc2o1,113%
15,CCCNc1nc2ccccc2c2c(=O)c3cccc(Cl)c3sc12,108%
16,CN(C)c1ccc2c(c1)OC(N)=C(C#N)C2c1ccc2c(c1)CCO2 (stereo not given),-1.56% (active)
17,OCC1OC(n2ccc3c(NO)ncnc32)C(O)C1O (stereo not given),-35.1% (active)
18,NC(=N\N=C/c1ccccc1[N+](=O)[O-])/C(N)=N\N=C/c1ccccc1[N+](=O)[O-],105%
19,Oc1c(Cl)cc(Oc2cc(Cl)c(O)c(CN3CCOCC3)c2)cc1CN1CCOCC1,86.7%
20,CN1C(=O)N(C)C2(c3ccccc3)N(CC(=O)Nc3ccccc3O)C(=O)NC12c1ccccc1 (stereo not given),98.9%

row,SMILES,growth
1,c1cc2nc(-c3cn[nH]c3)c3c(c2cc1-c1cn[nH]c1)C1CCC3C1 (stereo not given),84.3%
2,COc1ccc(C(=O)/C=C/c2cccnc2Nc2cc(OC)c(OC)c(OC)c2)cc1,-23.2% (active)
3,CC1(C)OC(=O)C(c2ccsc2)C(=O)O1,112%
4,COc1cc2c(cc1OCCCCCCN1CCN(c3ncnc4ccccc34)CC1)N=CC1CCCN1C2=O (stereo not given),-43.3% (active)
5,Cc1cnc(SCc2ccc(Cl)cc2Cl)nc1Nc1ccc(Cl)c(Cl)c1,81%
6,COc1cc(-c2ccc[nH]2)[nH]c1/C=C1\N=C(C)C(CC(=O)OCC(C)(C)C)=C1C,-44.5% (active)
7,Cc1cccc(N2CCC(=O)NC2=S)c1,98.6%
8,CSc1ncnc2c1ncn2C1CCCO1 (stereo not given),99.9%
9,COc1ccccc1C(=O)NC(=S)Nc1ccc(-c2nc3ccccc3[nH]2)cc1,59.7%
10,COc1cc2ncnc(Oc3ccc(NC(=O)Nc4ccc(C5(C#N)CCCC5)cc4)c4ccccc34)c2cc1OC,72.6%
11,O=C(Nc1ccc(-n2ccc3c(NC(=O)c4ccccc4)ncnc32)cc1)c1cccc(C(F)(F)F)c1,43.9%
12,COc1cc(C(=O)/C=C/c2cc(-c3ccc4c(c3)OCO4)n[nH]2)cc(OC)c1OC,-16.6% (active)
13,CCOC(=O)c1cc(C(=O)c2cc(OC)cc(OC)c2)n2ccc3ccccc3c12,103%
14,COc1ccc(C(=O)C(C#N)c2cc(OC)c(OC)c(OC)c2)cc1 (stereo not given),96%
15,Cc1ccc2nc(SCn3nnc4ccccc4c3=O)[nH]c2c1,80.3%
16,O=C1c2cc3c(cc2-c2c1c1ccc(F)cc1c(=O)n2C[C@H](O)[C@@H](O)[C@H](O)CO)OCO3,-3.71% (active)
17,C/C=C/C1=CN2C(=O)c3cc(OC4OC(C)C(NC)C(C)(O)C4O)c(C)c(O)c3N=C[C@@H]2C1 (stereo not given in full),-4.33% (active)
18,COc1ccc(-n2nc(C)c3c(Oc4ccc(NC(=O)Nc5c(Cl)cccc5Cl)cc4)ncnc32)cc1,100%
19,O=c1n(CC2CO2)c(=O)n(CC2CO2)c(=O)n1CC1CO1 (stereo not given),20.4%
20,COc1ccccc1OCC(=O)N1CCCCCC1,93.6%

# Reference: PubChem BioAssay (NCI)
